This is part of a sample that, as a whole, favours compounds with a hit. Of some 83,000 tested, about 20% had one in any assay.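 48-hour exposure, single concentration, 96-well plates; percent growth endpoint where 0 means no net growth. Active: below 10.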 Unmarked numbers belong to inactive results. Calls of active or inactive are those of the source.
Legend:
Assay in all cases: NCI-60 one-dose screen, 48 h (100 = growth as untreated, 0 = no growth, -100 = all killed)
Details in all cases: 10 µM unless noted
T-47D breast = test system: T-47D breast
BT-549 breast = test system: BT-549 breast
MDA-MB-435 melanoma = test system: MDA-MB-435 melanoma
SW-620 colon = test system: SW-620 colon
MCF7 breast = test system: MCF7 breast
HCT-116 colon = test system: HCT-116 colon
HCC-2998 colon = test system: HCC-2998 colon
KM12 colon = test system: KM12 colon

| Compound | growth (T-47D breast) | growth (BT-549 breast) | growth (MDA-MB-435 melanoma) | growth (SW-620 colon) | growth (MCF7 breast) | growth (HCT-116 colon) | growth (HCC-2998 colon) | growth (KM12 colon) |
| --- | --- | --- | --- | --- | --- | --- | --- | --- |
| O=C1C(Cl)=C(Nc2cccc3cc4ccccc4nc23)C(=O)c2ccccc21 | 37.9% | 91.7% | 59% | 31.1% | 20.1% | 17% | 50.7% | 52.3% |
| COc1cc(-c2nc(SCC(=O)Nc3ccc(C(C)=O)cc3)[nH]c(=O)c2C#N)cc(OC)c1OC | 35.9% | 36.8% | -46.1% (active) | 25.8% | 18.2% | 3.92% (active) | 21% | 16.8% |
| COc1ccc(/C=C2\CS(=O)(=O)C/C(=C\c3ccc(OC)cc3)C2=O)cc1 | 14.6% | -38.6% (active) | -28.8% (active) | 0.757% (active) | -15% (active) | -83.2% (active) | -98% (active) | -93.2% (active) |
| FC(F)(F)c1cn(CC2CNC2)c2ncnc(Cl)c12 | 102% | 125% | 109% | 104% | 103% | 108% | 99.5% | 104% |
| COC(=O)c1ccc2c(c1)Oc1ccc(Cl)cc1-c1cc(C)nn1-2 | 71.7% | 96% | 97.5% | 68.5% | 79.4% | 44% | 100% | 87.7% |
| COc1ccc2c(c1)OC(N)=C(C#N)C2c1ccc(F)c(F)c1 (stereo not drawn) | 46.8% | 48.3% | -18.6% (active) | 21.3% | 18.8% | 24.2% | 49.7% | 28.6% |
| COc1ccc(/C=C/C(=O)c2ccc(-n3cc(CN4CCN(c5cc6c(cc5F)c(=O)c(C(=O)O)cn6C5CC5)CC4)nn3)cc2)cc1OC | 28.1% | 51% | 5.4% (active) | 9.41% (active) | 16.1% | -39.5% (active) | -39.7% (active) | 8.81% (active) |
| CC[C@H]1[C@@H]2C=C[C@@H]3[C@H]4C/C=C\C(=O)NCCC[C@@H]5NC(=O)/C(=C(O)/C=C/[C@@H]4C[C@@H]3[C@H]2C[C@H]1C)C5=O | 33.7% | -49.2% (active) | -81% (active) | 69.2% | 41.3% | -11.8% (active) | 52.8% | 63.8% |
| CC(C)[C@@H]1NC(=O)[C@]2(C)CSC(=N2)c2ccnc(c2)CNC(=O)C[C@@H](/C=C/CCS)OC1=O | -24.6% (active) | 42.7% | 5.07% (active) | 4.68% (active) | 16.1% | -39.2% (active) | -66.5% (active) | 6.09% (active) |
| C/C(=N/O)c1ccc(NC(=O)Cn2nc(-c3ccc(Cl)cc3)nc2N)cc1 | 87% | 116% | 109% | 104% | 84.9% | 107% | 103% | 98.4% |
| O=C(NCCNc1nccc(-c2c(-c3cccc(O)c3)nc3sccn23)n1)c1cccc(C(F)(F)F)c1 | 69.5% | 88% | 21.7% | 107% | 75.3% | 74.3% | 117% | 80.9% |
| CCCCCCCCCCCCCCCCCCNCc1ccc(Cl)cc1 | 9.34% (active) | 38.5% | -80.3% (active) | -75.8% (active) | -71.2% (active) | -74.5% (active) | -82.8% (active) | -77.2% (active) |
| COc1ccc(-c2nnc(SCC(=O)Nc3ccc(C(=O)/C=C/c4ccc(Cl)cc4)cc3)o2)cc1OC | 90.1% | 57.3% | 81.1% | 101% | 57.5% | 75.6% | 96% | 97.9% |
| CC(=O)CC/C=C(\C)[C@H](O)[C@H](C)C(=O)O[C@H]1C[C@H](C)C=C2C=C[C@@]3(C)O[C@@H](O)CC(=O)[C@]3(C)[C@H]21 | -26.6% (active) | -57% (active) | -88.3% (active) | 1.02% (active) | -4.71% (active) | -20.3% (active) | -81.9% (active) | -10% (active) |
| COc1ccc(/C(Cl)=N/N=C(\Cl)c2cc(OC)c(OC)c(OC)c2)cc1OC(C)=O | 66.2% | 96.1% | 99.9% | 93.7% | 93.9% | 90.5% | 102% | 98.2% |
| COc1ccc(C(=O)Cn2cnc3c(Nc4cc(C(=O)Nc5ccc(N6CCN(CCO)CC6)cc5)ccc4C)ncnc32)cc1 | 91.6% | 94.9% | 105% | 105% | 87.1% | 97.3% | 97.4% | 99.4% |

| Compound | growth (T-47D breast) | growth (BT-549 breast) | growth (MDA-MB-435 melanoma) | growth (SW-620 colon) | growth (MCF7 breast) | growth (HCT-116 colon) | growth (HCC-2998 colon) | growth (KM12 colon) |
| --- | --- | --- | --- | --- | --- | --- | --- | --- |
| CCOC(=O)C1=C(N)Oc2cc(OC)ccc2C1c1ccc(F)c(F)c1 (stereo not drawn) | 36.4% | 50.2% | -15.8% (active) | 21.1% | 16.6% | 31.8% | 54.5% | 27% |
| CCOC(=O)C(C)(CSSCC(C)(NC(=O)c1ccc2ccccc2c1)C(=O)OCC)NC(=O)c1ccc2ccccc2c1 (stereo not drawn) | 86.6% | 138% | 96.3% | 96.5% | 92.2% | 47% | 119% | 107% |
| CCOc1ccccc1C(=O)N1CCN(c2cc(Cl)cc(Cl)c2)CC1 | 49% | -13.2% (active) | -12.8% (active) | 22.9% | 15.2% | -6.57% (active) | 16.4% | 8.79% (active) |
| CCCCOc1c(N)cc(Cl)cc1C(=O)OCCN(CC)CC | 99.8% | 76.5% | 111% | 99.2% | 93.3% | 80.3% | 109% | 104% |
| O=[N+]([O-])c1ccc(NS(=O)(=O)c2ccccc2)c2ccccc12 | 32% | 37.2% | 36.8% | 49.6% | 42.3% | 44.6% | 36.7% | 40.1% |
| O=C(Nc1cccc([N+](=O)[O-])c1)Nc1cccc([N+](=O)[O-])c1 | 6.88% (active) | 50.5% | 63.1% | 45.4% | 20.7% | 37.3% | 45.2% | 27.7% |
| CCCCCCCCCCCCCCCC(=O)NS(=O)(=O)OC[C@H]1O[C@@H](n2cnc3c(N)ncnc32)[C@H](O)[C@@H]1O | -16.9% (active) | -65.2% (active) | -74.5% (active) | -39.2% (active) | 5.8% (active) | -25.8% (active) | -85.9% (active) | -39.2% (active) |
| COc1ccc(-c2nnc(NC(=O)CN3CCN(c4cc5c(cc4F)c(=O)c(C(=O)O)cn5C4CC4)CC3)s2)cc1OC | 101% | 105% | 103% | 105% | 106% | 103% | 99.6% | 98.2% |
| Cc1nc(-c2ccc(Cl)cc2)ccc1NC(=O)Nc1cccc(C(F)(F)F)c1 | 87.5% | 98.6% | 103% | 89.6% | 81% | 74.5% | 107% | 101% |
| C=CC(=O)Nc1cccc(Nc2nc(Nc3ccc(OCCOC(F)F)cc3)ncc2F)c1 | 32.8% | 24.5% | 9.37% (active) | 19% | 23.9% | 36% | 35.8% | 37.4% |
| COc1ccc(-c2c(NC(=O)Nc3ccc(Cl)c(C(F)(F)F)c3)cnn2-c2ccc(S(N)(=O)=O)cc2)cc1 | 16.9% | 39.3% | 24.3% | 38.2% | 11.5% | 14.5% | 28.5% | 29.6% |
| S=c1[nH]nc(Cn2c3ccccc3c3ccncc32)o1 | 96% | 105% | 102% | 104% | 109% | 102% | 106% | 102% |
| COc1cc(NS(C)(=O)=O)ccc1Cc1c2ccccc2nc2ccccc12 | 33.5% | -13.9% (active) | 51.1% | 26.6% | 28% | 0.0983% (active) | 11.9% | 11.1% |
| CC1=C[S+](c2ccccc2)c2cccc3cc4ccccc4c1c23 (stereo not drawn) | -51.9% (active) | -10.9% (active) | 0.153% (active) | -13.4% (active) | -49.9% (active) | -87.6% (active) | -89.4% (active) | -88% (active) |
| COc1cc(Br)c(-c2nc(-c3ccccc3)c(-c3ccccc3)n2Cc2ccccc2)cc1OC | 35.8% | 75.9% | 59.8% | 73.4% | 38.3% | 30.3% | 67.9% | 49.6% |

Reference: PubChem BioAssay (NCI)
